About 79,000 compounds went through this panel and 15% of them were active in at least one assay; those are over-represented in the sample as a whole. Active and inactive are the calls of the source. Cut-off read from the data, not from the text of the source: active = growth inhibition above about 70%; inactive = the rest.

One test in a line: NCI Yeast Anticancer Drug Screen. Data for the rad50 strain (AID 155).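 Note: 0% = growth of vehicle-only cultures of the same strain.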 To be noted: S. cerevisiae rad50 strain growth inhibition; at 50.0 µM; hits give high values. A digest of the protocol:
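Relative growth inhibition (compound vs vehicle) was measured in yeast with a defined repair-gene alteration.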
Turning to `BrCC[N+]12CC[N+](CCBr)(CC1)C2` (tested in a mixture with another compound), the growth inhibition was 63.1% (inactive).

Turning to `NS(=O)(=O)CC1CC[CH-]CC1.[Cl-].[Cl-].[Cl-].[Cl-].[Cl-].[Sb+5].c1ccncc1`, the growth inhibition was 11.3% (inactive).

For the molecule `CC1(C)N=C(N)N=C(N)N1c1ccc(CCCCCCc2ccc(S(=O)(=O)F)cc2)cc1`, the growth inhibition is 99.5% (active).

For `COC(=O)C1(O)c2ccccc2N=C2C1CCN2C` (centres undefined), the growth inhibition was 15.1% (inactive).

In the case of `[N-]=[N+]=CC(=O)CCC(=O)C=[N+]=[N-]`, the growth inhibition is 10.2% (inactive).

Take `CCCCCCCCCCCCCCCC[As](CCCCCCCCCCCCCCCC)SCC1OC(OC(C)=O)C(OC(C)=O)C(OC(C)=O)C1OC(C)=O` (centres undefined): the growth inhibition was -3.8% (inactive).

For the molecule `CCCCSP(=O)(SCCCC)N1CCCCC1`, the growth inhibition is 98.9% (active).

As for `CC(C)CN(CC(C)C)[N+](=O)[O-]`, the growth inhibition is -6.25% (inactive).

In the case of `CN(N)c1ccc([N+](=O)[O-])cc1[N+](=O)[O-]`, the growth inhibition was -5.75% (inactive).

Regarding `O=c1ccc(=O)[nH][nH]1.[Zn+2]`, the growth inhibition is -18.2% (inactive).

For the molecule `O=C(c1cc(N(CCCl)CCCl)c([N+](=O)[O-])cc1[N+](=O)[O-])N1CCOCC1`, the growth inhibition is -1.6% (inactive).

Take `CCN(CC)CCn1c(=O)n(C)c2ccccc21`: the growth inhibition is 2.75% (inactive).

`Cc1nc2cccc(F)c2c(=O)n1-c1nnc(C(F)(F)F)s1`: the growth inhibition was 16.9% (inactive).

As for `O=P(O)(NCCCl)NCCCl`, the growth inhibition is -24.4% (inactive).

For the molecule `Clc1ccc(C(c2ccccc2Cl)C(Cl)(Cl)Cl)cc1` (centres undefined), the growth inhibition was -24.6% (inactive).

Take `COc1ccc(C)cc1C(CC(=O)O)CC(=O)N(CCCl)CCCl` (centres undefined): the growth inhibition is 39.6% (inactive).

On to `C[N+](C)(Cc1ccccc1[N+](=O)[O-])c1ccc(N(CCCl)CCCl)cc1`, for which the growth inhibition is -7.8% (inactive).

Turning to `O=C(CCCN1CCC2(CC1)C(=O)NCN2c1ccccc1)c1ccccc1`, the growth inhibition is -17.6% (inactive).

As to `NCCCC(N)P(=O)(O)O` (centres undefined), the growth inhibition is 12.3% (inactive).

As to `ClCCCCBr`, the growth inhibition is 17.6% (inactive).

As for `CC(CN1NC12CCCC2)N1NC12CCCC2` (centres undefined), the growth inhibition is 0.95% (inactive).

Another test is described as follows: NCI Yeast Anticancer Drug Screen. Data for the mec2-1 strain (AID 157). To be noted: S. cerevisiae mec2-1 strain, at 50.0 µM, hits give high values. Put shortly: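 Test agents were screened against the mec2-1 yeast strain, with defined DNA repair or cell cycle alteration. Growth was scored as inhibition against vehicle-only controls.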
Turning to `O=[N+]([O-])C(CO)CCCC(CO)[N+](=O)[O-]` (centres undefined), the growth inhibition is -6% (inactive).

In the case of `CN1CCC[N+](C)=C1c1ccc(N(C)C)cc1`, the growth inhibition was -12.3% (inactive).

As for `COP1(=S)OCC2OC(n3cc(C)c(=O)[nH]c3=O)CC2O1` (centres undefined), the growth inhibition is -17.2% (inactive).

Regarding `CN(c1ccccc1)c1nc(=[N+]2CCCC2)ss1`, the growth inhibition was -1.3% (inactive).

In the case of `NC(Cc1ccccc1)c1nn[nH]n1` (centres undefined), the growth inhibition is -19.1% (inactive).

`O=C1NC(=O)C2(c3ccccc3)CCN1C2=O` (centres undefined): the growth inhibition is 4.6% (inactive).

With `Cc1cc(C)c(CCN(C)C)c(C)c1C`, the growth inhibition was 0.65% (inactive).

With `O=C1N=NC(Cl)c2ccccc21` (centres undefined), the growth inhibition is -13.5% (inactive).

As for `CN(C)c1ccc(C=O)cc1.[C-]#[O+].[C-]#[O+].[C-]#[O+].[Cr]`, the growth inhibition was -35.5% (inactive).

In the case of `CC12CC/C(=N/NC(=O)Cc3c[nH]c4ccccc34)C=C1CCC1C2CCC2(C)C(OC(=O)c3ccccc3)CCC12` (centres undefined), the growth inhibition was 28.6% (inactive).

As for `COc1cccc(C2CC(=O)c3cccn32)c1` (centres undefined), the growth inhibition was 1.65% (inactive).

Regarding `COc1cc(CC(N)c2ccccc2)ccc1O` (centres undefined), the growth inhibition is 2.45% (inactive).

As to `CCCCC1(CCSC(=S)OCC)C(=O)NC(=O)NC1=O`, the growth inhibition is -12.1% (inactive).

On to `CC(=O)Oc1ccc(CCN(C)C2CC3CCC2(C)C3(C)C)cc1OC(C)=O` (centres undefined), for which the growth inhibition was 21.4% (inactive).

`O=[N+]([O-])c1cccc(C(Cl)Cl)c1`: the growth inhibition was -4.7% (inactive).

Take `CCOP(=S)(NCCCOC)OCC`: the growth inhibition was 5.8% (inactive).

Take `CCOC(OC1=C(C#N)CCCC1)C(C)[Se]c1ccccc1` (centres undefined): the growth inhibition was 25.2% (inactive).

With `FC(F)(F)[S-].FC(F)(F)[S-].[C-]#[O+].[C-]#[O+].[C-]#[O+].[C-]#[O+].[C-]#[O+].[C-]#[O+].[C-]#[O+].[C-]#[O+].[Mn].[Mn]`, the growth inhibition is 99.6% (active).

With `BrCC[N+]12CC[N+](CCBr)(CC1)C2` (tested in a mixture with another compound), the growth inhibition is 49.5% (inactive).

On to `NS(=O)(=O)CC1CC[CH-]CC1.[Cl-].[Cl-].[Cl-].[Cl-].[Cl-].[Sb+5].c1ccncc1`, for which the growth inhibition was -14.1% (inactive).

On to `CC1(C)N=C(N)N=C(N)N1c1ccc(CCCCCCc2ccc(S(=O)(=O)F)cc2)cc1`, for which the growth inhibition was 99% (active).

Take `COC(=O)C1(O)c2ccccc2N=C2C1CCN2C` (centres undefined): the growth inhibition was -11.4% (inactive).

As to `[N-]=[N+]=CC(=O)CCC(=O)C=[N+]=[N-]`, the growth inhibition is -24% (inactive).

These data come from PubChem BioAssay (NCI).
